Source: PubChem BioAssay (Broad Institute)
A selection: hits, their analogues and other compounds. The true share with any hit is near 2.2%.
LGR2 antag: inhibitors of bursicon-induced Drosophila LGR2 receptor cAMP signaling. HEK293 LGR2, CRE-luciferase, bursicon-stimulated, 4 h. inhibition, % at 9.99 µM. hit rate 0.35% among 380,000. AID 720647;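 active = drop in luminescence signal, shown as inhibition above about 50% in the replicate tests, limit read from the data, passing the limit was not always enough; inconclusive = probably only some replicates passing the limit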;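 note: agonist challenge used bursicon conditioned medium at about half maximal strength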
PAX8 reporter: lowers PAX8-driven luciferase in RMG-I cells. inhibition, % at 12.6 µM. RMG-I TPO-luciferase reporter, SteadyGlo, 24 h. hit rate 1.2% among 360,000;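 active = mean replicate inhibition at least 60% with every replicate also reaching 60%; inconclusive = only one of the two criteria is met; inactive = mean below 60% and not all replicates reaching 60%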;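 note: luciferase light reporting Pax8 driven TPO promoter activity; plate controls were median of neutral control wells for no effect and mitoxantrone controls for full effect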
EWS-Fli inh: inhibitors of EWS/Fli oncoprotein transcriptional activity | A673 NR0B1-luciferase reporter, viability-normalised | inhibition, % at 12.6 µM | hit rate 0.67% among 350,000 | AID 651661;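 active = mean inhibition of at least 50% after viability correction, with every replicate also passing that limit; inconclusive = mean reaches 50% but only one of two replicates passes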;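 note: firefly luciferase signal divided by Alamar Blue viability fluorescence both relative to DMSO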
EBV LMP1 NFkB: reduces LMP1-driven NF-kappaB luciferase signal; inhibition, % at 12.5 µM; hit rate 0.69% among 350,000; LMP1-induced NF-kappaB luciferase reporter cells, luminescence; AID 504558; in the data active = inhibition above about 41%; inconclusive = no clear call, values can overlap the other calls;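 note: 0% = neutral control wells and 100% = reference inhibitor control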
Shn3 inh set2: reduces Shn3 3'UTR luciferase signal in osteoblasts; hit rate 0.52% among 360,000; AID 588674; Clone20 osteoblast Shn3 3'UTR firefly luciferase, 24 h; inhibition, % at 12.5 µM;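 active = mean inhibition of at least 75% with every replicate also reaching 75%; inconclusive = mean inhibition at least 75% but some replicate below; inactive = mean inhibition below 75%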;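 note: 0% = median of neutral control wells and 100% = pilot-screen positive control compound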
TRPM1 prom inh: MITF TRPM1 promoter inhibition in SK-MEL-5 cells | SK-MEL-5 TRPM1 promoter luciferase, 24 h | hit rate 0.83% among 330,000 | AID 488899 | inhibition, % at 12.5 µM;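 active = mean inhibition across replicates of 60% or more, whatever share of single replicates reaches that level; inconclusive = some that reach 60%, reason not given; inactive = mean inhibition across replicates below 60%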
Numbers without * were called inactive; ? = inconclusive; · = no result shown.

SMILES | LGR2 antag | PAX8 reporter | EWS-Fli inh | EBV LMP1 NFkB | Shn3 inh set2 | TRPM1 prom inh
COc1ccc2nc(C)cc(Sc3nc4ccccc4s3)c2c1 | 3.7 | 69.0* | -35.0 | 29.5 | 76.1 | 3.8
CC(C)C#Cc1ccc([C@H]2[C@@H](CO)N3C(=O)CN(C(=O)c4ccccn4)C[C@@H]23)cc1 | -6.5 | · | · | · | · | ·
CCC(=O)N1C[C@@H](C)[C@@H](OC)CN(C)C(=O)c2cc(NC(=O)c3cnccn3)ccc2OC[C@H]1C | 0.3 | · | 0.8 | · | · | ·
COCC(=O)Nc1ccc2c(c1)[C@H]1C[C@@H](CC(=O)NCC3CC3)O[C@@H](CO)[C@H]1O2 | 19.5 | · | -7.9 | · | · | ·
O=C(CC1CC1)N1CC2(C1)[C@H](c1ccccc1)[C@H](CO)N2C(=O)C1CCOCC1 | -10.3 | · | 0.9 | · | · | ·
NS(=O)(=O)c1ccc(N=Nc2ccc(O)c3ncccc23)cc1 | 6.6 | 59.9 | 24.0 | 17.9 | 78.4 | 33.4
C[C@@H]1CCCCO[C@H](CN(C)Cc2ccc(Cl)c(Cl)c2)[C@@H](C)CN([C@@H](C)CO)C(=O)c2cc(NC(=O)Nc3ccc(F)cc3)ccc2O1 | 13.0 | 88.7* | 3.5 | · | · | ·
O=C(CCCc1ccccc1)NC1CC1 | 11.4 | 0.8 | · | 1.5 | -11.6 | -6.2
O=[N+]([O-])c1ccc(Sc2nc3ccccc3o2)c([N+](=O)[O-])c1 | 96.8* | · | 63.0* | 15.1 | 97.9* | 86.7*
C[C@@H]1CN([C@H](C)CO)C(=O)CCCn2cc(nn2)CO[C@@H]1CN(C)S(=O)(=O)c1ccc(C#N)cc1 | 12.4 | -11.1 | 3.6 | · | · | ·
COc1ccc(S(=O)(=O)N(C)C[C@@H]2OCc3ccccc3-c3c(n(C)c4ccccc34)C(=O)N([C@H](C)CO)C[C@H]2C)cc1 | 13.4 | · | 18.7 | · | · | ·
O=C1CC(c2cccs2)Cc2nc(NC(=O)C3CC3)ncc21 (configuration not stated) | -6.2 | -24.5 | -9.9 | 45.3* | · | 1.8
C[C@H](O)C#Cc1cnc2c(c1)C(=O)N([C@@H](C)CO)C[C@@H](C)[C@H](CN(C)Cc1ccc(-c3ccccc3)cc1)O2 | 10.5 | 72.3* | -0.9 | · | · | ·
CCOc1ccc(S(=O)(=O)Nc2cc(SCC(=O)O)c(O)c3ccccc23)cc1 | 18.5 | 53.3 | 5.1 | -7.6 | 10.5 | 18.6
c1ccc(-c2nnc(-c3ccccn3)nc2NC2CCCCC2)cc1 | 11.2 | 68.7* | · | 86.1* | 80.2 | 73.8*
O=C(CCl)Nc1cccc(S(=O)(=O)N2CCCCCC2)c1 | -0.1 | 5.3 | · | -36.1 | -7.2 | 75.4*
CO[C@H]1CN(C)C(=O)c2cc(NC(=O)NC3CCCC3)ccc2OC[C@H](C)N(CC2CC2)C[C@@H]1C | 21.1 | -46.0 | · | · | · | ·
CN(C)C(=O)[C@H]1[C@H](CO)[C@H]2Cn3c(ccc(-c4ccccc4F)c3=O)[C@H]2N1C(=O)c1cnccn1 | 3.9 | -3.3 | -3.0 | · | · | ·
CC(C)C(=O)Nc1cccc(COc2ccc(CN(Cc3ccccc3)C(=O)OC(C)(C)C)cc2)c1 | 19.4 | 71.7* | 24.6 | -6.0 | 47.3 | 19.1
O=C(Nc1nc(-c2cccs2)cs1)c1ccc([N+](=O)[O-])o1 | -0.9 | 66.9* | -4.4 | -22.2 | -4.7 | 86.3*
O=C(NNc1ccccc1[N+](=O)[O-])Nc1ccc(Cl)c(Cl)c1 | · | -2.1 | -0.7 | 31.6 | 5.2 | -2.3
O=C1C=C(c2ccc3ncccc3c2)C[C@@H](c2ccc(F)cc2)C1 | · | · | · | 2.3 | -10.3 | -9.6
COc1ccc(-c2cc(C(F)(F)F)nc(S(=O)(=O)CCCC(=O)Nc3cccc(O)c3)n2)cc1OC | ? | 63.0* | -6.6 | · | -3.2 | ·
C[C@@H]1CN([C@H](C)CO)C(=O)Cc2cc(NS(C)(=O)=O)ccc2O[C@H]1CN(C)S(=O)(=O)c1ccc(Cl)cc1 | 5.4 | 6.8 | -1.4 | · | · | ·
COCc1c(C(=O)Nc2cccc(S(=O)(=O)N3CCCCC3)c2)oc2ccccc12 | 21.3 | · | · | 2.3 | 85.6* | 2.9
SMILES | LGR2 antag | PAX8 reporter | EWS-Fli inh | EBV LMP1 NFkB | Shn3 inh set2 | TRPM1 prom inh
OCCCNc1cc(-c2ccnc(Nc3cccc(Cl)c3)n2)ccn1 | 101.5* | 98.4* | -13.7 | 89.0* | 90.5* | ?
COc1cc(N(C)C)c([N+](=O)[O-])cc1C(=O)N1CCN(Cc2ccccc2)CC1 | -1.5 | 0.7 | -3.6 | 50.7* | 22.6 | 3.8
O=C(Nc1nc2ccccc2[nH]1)c1ccc(F)cc1 | -25.6 | · | -41.9 | 29.5 | -9.4 | -7.5
COc1ccc(N=CC2=C(O)c3ccccc3C2=O)c(OC)c1 | · | · | · | 56.9* | 43.6 | 76.5*
CN1C(=O)c2cc(NC(=O)c3cccs3)ccc2OC[C@H]2O[C@@H](CC(=O)O)CC[C@@H]21 | 24.7 | -14.4 | 4.0 | · | · | ·
CCCCCCCCNC(=O)c1cnccn1 | 3.4 | 97.6* | -9.1 | 2.0 | 11.6 | 2.2
CCOc1cc(/C=C2\CCC/C(=C\c3cc(Cl)c(O)c(OCC)c3)C2=O)cc(Cl)c1O | · | · | · | -37.3 | 69.6 | 71.6*
C[C@@H]1CCCCO[C@@H](CN(C)Cc2ccc3c(c2)OCO3)[C@@H](C)CN([C@H](C)CO)C(=O)c2cc(NC(=O)Nc3ccc(C(F)(F)F)cc3)ccc2O1 | 5.7 | 35.0 | -6.0 | · | · | ·
O=C(Cc1ccc(Cl)cc1)Nc1cccc(S(=O)(=O)N2CCCCC2)c1 | 8.1 | 14.8 | 9.2 | 1.2 | 37.9 | 14.2
Cc1ccc(S(=O)(=O)/N=C2\C=C(Nc3ccc(O)cc3)C(=O)c3ccccc32)cc1 | · | · | · | 88.5* | 97.3* | 98.7*
CCOc1ccc(C(=O)Nc2nc(C)c(C(=O)OC)s2)cc1 | -55.2 | -61.8 | 73.1* | · | -92.7 | ·
COc1ccc(-c2ccc(C(C)=O)cc2)cc1[C@H]1[C@@H]2C=CCC[C@@]2(C)C(=O)N1Cc1ccccc1 | 22.2 | 61.9* | 2.1 | 2.1 | -14.0 | 5.5
Cc1ccc(S(=O)(=O)N(C)C[C@H]2Oc3cc(C4=CCCC4)ccc3S(=O)(=O)N([C@H](C)CO)C[C@H]2C)cc1 | 1.2 | 41.3 | 11.3 | · | · | ·
C[C@@H](O)C#Cc1ccc2c(c1)O[C@@H](CN(C)Cc1ccc(-c3ccccc3)cc1)[C@@H](C)CN([C@@H](C)CO)S2(=O)=O | 20.0 | 50.2 | -5.2 | · | · | ·
Cc1noc(C)c1NC(=O)N[C@H]1CC[C@@H](CC(=O)N2CCN(C)CC2)O[C@H]1CO | 1.9 | · | · | · | · | ·
COc1ccc(/C=C/C(=O)NC(=S)NNC(=O)c2cnccn2)cc1 | 6.3 | 25.1 | 8.4 | 29.8 | 93.7* | 46.6
O=C(N/N=C\c1cc(Cl)ccc1O)c1ccc(S(=O)(=O)N2CCCCC2)cc1 | 22.0 | 43.2 | · | 22.8 | 91.4* | 66.4*
CC(C)c1ccc(S(=O)(=O)/N=C2/C=C(Sc3ncn[nH]3)C(=O)c3ccccc32)cc1 | · | · | · | -0.7 | 79.1 | 59.9
COc1ccc(N=[N+]([O-])c2ccc(OC)cc2)cc1 | 71.7* | -185.2 | ? | -3.5 | -16.2 | -20.5
O=C(Nc1ccccn1)NC1CCCCC1 | · | · | · | 84.4* | -12.2 | -7.7
C[C@H](CO)N1C[C@H](C)[C@@H](CN(C)C)Oc2c(NC(=O)Cc3ccccc3)cccc2C1=O | -16.9 | -3.1 | 3.6 | 44.3* | -1.0 | -4.7
COc1ccc(-n2nnnc2-c2ccccc2)cc1 | · | · | · | 12.1 | -3.1 | 25.3
Fc1cccc(CN2C[C@@H]3N[C@H](C2)[C@@H]3c2ccc(-c3cccc(F)c3)cc2)c1 | 17.3 | 94.4* | -1.4 | · | · | ·
